# Source: PubChem BioAssay AID1159580 (chemical genetic matrix, 2015)
# In all, about 5,500 compounds went through this assay and about 2,000 (36%) were called active. About 18% were inconclusive and are not listed. The list shows a part of the results. Values without a mark were called inactive. No stated cut-off is given here; in the data, active means normalized growth mostly below about 0.91 (no sharp cut-off); inconclusive means no clear call, values can overlap the other calls; inactive means mostly above about 0.92.
# Assay: chemical genetic growth profiling, strain panel (AID 1159580);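 further: tested at 20 µM; growth read once vehicle control cultures reached saturation at 30 °C; 1 = growth at the plate median or of vehicle wells; lower values mean less growth of the strain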
# Details: growth OD
smiles,measurement,setting,value
Nc1ncnc2nc[nH]c12,normalized growth,"S. cerevisiae deletion strains, locus YJR066W, strain TOR1, hits give low values",0.966
same,normalized growth,"S. cerevisiae deletion strains, locus YKL009W, strain mrt4, hits give low values",0.942
same,normalized growth,"S. cerevisiae deletion strains, locus YKL068W, hits give low values",1.03
same,normalized growth,"S. cerevisiae deletion strains, locus YKL085W, strain MDH1 (second series), hits give low values",1.01
same,normalized growth,"S. cerevisiae deletion strains, locus YKL085W, strain MDH1, hits give low values",1.01
same,normalized growth,"S. cerevisiae deletion strains, locus YKL160W, strain elf1, hits give low values",0.995
same,normalized growth,"S. cerevisiae deletion strains, locus YKR001C, strain vps1, hits give low values",0.319 (active)
same,normalized growth,"S. cerevisiae deletion strains, locus YKR026C, strain gcn3, hits give low values",0.996
same,normalized growth,"S. cerevisiae deletion strains, locus YKR091W, strain srl3, hits give low values",0.99
same,normalized growth,"S. cerevisiae deletion strains, locus YLL001W, strain dnm1, hits give low values",0.965
same,normalized growth,"S. cerevisiae deletion strains, locus YLL026W, hits give low values",0.994
same,normalized growth,"S. cerevisiae deletion strains, locus YLL041C, strain sdh2, hits give low values",0.991
same,normalized growth,"S. cerevisiae deletion strains, locus YLR027C, strain aat2, hits give low values",0.997
same,normalized growth,"S. cerevisiae deletion strains, locus YLR039C, strain RIC1, hits give low values",0.443 (active)
same,normalized growth,"S. cerevisiae deletion strains, locus YLR058C, strain SHM2, hits give low values",0.908
same,normalized growth,"S. cerevisiae deletion strains, locus YLR102C, strain apc9, hits give low values",0.997
same,normalized growth,"S. cerevisiae deletion strains, locus YLR113W, strain HOG1, hits give low values",1.04
same,normalized growth,"S. cerevisiae deletion strains, locus YLR221C, strain rsa3, hits give low values",0.964
same,normalized growth,"S. cerevisiae deletion strains, locus YLR258W, strain gsy2, hits give low values",0.985
same,normalized growth,"S. cerevisiae deletion strains, locus YLR262C, strain YPT6 (second series), hits give low values",1.01
same,normalized growth,"S. cerevisiae deletion strains, locus YLR262C, strain YPT6, hits give low values",0.514 (active)
same,normalized growth,"S. cerevisiae deletion strains, locus YLR268W, strain sec22, hits give low values",0.795 (active)
same,normalized growth,"S. cerevisiae deletion strains, locus YLR320W, strain mms22, hits give low values",0.973
same,normalized growth,"S. cerevisiae deletion strains, locus YLR330W, strain CHS5, hits give low values",0.842 (active)
same,normalized growth,"S. cerevisiae deletion strains, locus YLR342W, strain FKS1 (second series), hits give low values",0.864
same,normalized growth,"S. cerevisiae deletion strains, locus YLR342W, strain FKS1, hits give low values",0.983
same,normalized growth,"S. cerevisiae deletion strains, locus YLR357W, strain rsc2, hits give low values",0.972
same,normalized growth,"S. cerevisiae deletion strains, locus YLR370C, strain arc18, hits give low values",0.983
same,normalized growth,"S. cerevisiae deletion strains, locus YLR371W, strain rom2, hits give low values",0.985
same,normalized growth,"S. cerevisiae deletion strains, locus YLR384C, strain iki3, hits give low values",0.987
same,normalized growth,"S. cerevisiae deletion strains, locus YLR418C, strain cdc73, hits give low values",0.612 (active)
same,normalized growth,"S. cerevisiae deletion strains, locus YML016C, strain PPZ1, hits give low values",1.04
same,normalized growth,"S. cerevisiae deletion strains, locus YML032C, strain rad52, hits give low values",0.972
same,normalized growth,"S. cerevisiae deletion strains, locus YML120C, strain ndi1, hits give low values",0.97
same,normalized growth,"S. cerevisiae deletion strains, locus YML124C, strain tub3, hits give low values",1
same,normalized growth,"S. cerevisiae deletion strains, locus YMR058W, strain fet3, hits give low values",0.994
same,normalized growth,"S. cerevisiae deletion strains, locus YMR078C, strain ctf18, hits give low values",0.988
same,normalized growth,"S. cerevisiae deletion strains, locus YMR125W, strain sto1, hits give low values",0.978
same,normalized growth,"S. cerevisiae deletion strains, locus YMR129W, hits give low values",0.979
same,normalized growth,"S. cerevisiae deletion strains, locus YMR205C, strain PFK2, hits give low values",0.968
same,normalized growth,"S. cerevisiae deletion strains, locus YMR223W, strain ubp8, hits give low values",0.846 (active)
same,normalized growth,"S. cerevisiae deletion strains, locus YMR231W, strain pep5, hits give low values",0.991
same,normalized growth,"S. cerevisiae deletion strains, locus YMR263W, strain SAP30, hits give low values",0.932
same,normalized growth,"S. cerevisiae deletion strains, locus YMR307W, strain GAS1, hits give low values",1.18
same,normalized growth,"S. cerevisiae deletion strains, locus YNL067W, strain RPL9B, hits give low values",0.945
same,normalized growth,"S. cerevisiae deletion strains, locus YNL071W, strain lat1, hits give low values",0.988
same,normalized growth,"S. cerevisiae deletion strains, locus YNL128W, strain TEP1, hits give low values",0.955
same,normalized growth,"S. cerevisiae deletion strains, locus YNL183C, strain NPR1, hits give low values",0.97
same,normalized growth,"S. cerevisiae deletion strains, locus YNL209W, strain ssb2, hits give low values",0.984
same,normalized growth,"S. cerevisiae deletion strains, locus YNL233W, strain BNI4, hits give low values",0.695 (active)
same,normalized growth,"S. cerevisiae deletion strains, locus YNL248C, strain rpa49, hits give low values",0.982
same,normalized growth,"S. cerevisiae deletion strains, locus YNL250W, strain rad50, hits give low values",1.01
same,normalized growth,"S. cerevisiae deletion strains, locus YNL271C, strain bni1, hits give low values",0.956
same,normalized growth,"S. cerevisiae deletion strains, locus YNL298W, strain CLA4, hits give low values",0.956
same,normalized growth,"S. cerevisiae deletion strains, locus YNL307C, strain MCK1, hits give low values",0.591 (active)
same,normalized growth,"S. cerevisiae deletion strains, locus YNL322C, strain KRE1 (second series), hits give low values",0.982
same,normalized growth,"S. cerevisiae deletion strains, locus YNL322C, strain KRE1, hits give low values",0.97
same,normalized growth,"S. cerevisiae deletion strains, locus YNR049C, strain mso1, hits give low values",0.982
same,normalized growth,"S. cerevisiae deletion strains, locus YNR052C, strain pop2, hits give low values",0.954
same,normalized growth,"S. cerevisiae deletion strains, locus YOL006C, strain TOP1, hits give low values",0.783
same,normalized growth,"S. cerevisiae deletion strains, locus YOL012C, strain htz1",0.719
same,normalized growth,"S. cerevisiae deletion strains, locus YOL147C, strain pex11, hits give low values",0.834 (active)
same,normalized growth,"S. cerevisiae deletion strains, locus YOR001W, strain rrp6, hits give low values",1
same,normalized growth,"S. cerevisiae deletion strains, locus YOR061W, strain CKA2, hits give low values",0.995
same,normalized growth,"S. cerevisiae deletion strains, locus YOR069W, strain VPS5, hits give low values",0.971
same,normalized growth,"S. cerevisiae deletion strains, locus YOR070C, strain gyp1, hits give low values",0.981
same,normalized growth,"S. cerevisiae deletion strains, locus YOR080W, strain dia2, hits give low values",0.997
same,normalized growth,"S. cerevisiae deletion strains, locus YOR083W, strain WHI5, hits give low values",0.981
same,normalized growth,"S. cerevisiae deletion strains, locus YOR106W, strain vam3, hits give low values",0.953
same,normalized growth,"S. cerevisiae deletion strains, locus YOR136W, strain idh2, hits give low values",0.968
same,normalized growth,"S. cerevisiae deletion strains, locus YOR144C, strain elg1, hits give low values",0.885 (active)
same,normalized growth,"S. cerevisiae deletion strains, locus YOR184W, strain ser1, hits give low values",0.708 (active)
same,normalized growth,"S. cerevisiae deletion strains, locus YOR231W, strain MKK1, hits give low values",1.01
same,normalized growth,"S. cerevisiae deletion strains, locus YOR265W, strain rbl2, hits give low values",0.987
same,normalized growth,"S. cerevisiae deletion strains, locus YOR270C, strain vph1, hits give low values",0.972
same,normalized growth,"S. cerevisiae deletion strains, locus YOR290C, strain snf2, hits give low values",0.971
same,normalized growth,"S. cerevisiae deletion strains, locus YOR316C, strain cot1, hits give low values",0.995
same,normalized growth,"S. cerevisiae deletion strains, locus YPL051W, strain arl3, hits give low values",0.99
same,normalized growth,"S. cerevisiae deletion strains, locus YPL055C, strain LGE1, hits give low values",0.796
same,normalized growth,"S. cerevisiae deletion strains, locus YPL078C, strain atp4, hits give low values",0.983
same,normalized growth,"S. cerevisiae deletion strains, locus YPL106C, strain sse1, hits give low values",0.973
same,normalized growth,"S. cerevisiae deletion strains, locus YPL240C, strain hsp82, hits give low values",0.993
same,normalized growth,"S. cerevisiae deletion strains, locus YPL241C, strain CIN2, hits give low values",1.01
same,normalized growth,"S. cerevisiae deletion strains, locus YPL256C, strain CLN2, hits give low values",1.06
same,normalized growth,"S. cerevisiae deletion strains, locus YPR119W, strain clb2, hits give low values",0.987
same,normalized growth,"S. cerevisiae deletion strains, locus YPR141C, strain kar3, hits give low values",1.02
same,normalized growth,"S. cerevisiae deletion strains, locus YPR163C, strain tif3, hits give low values",0.889 (active)
same,normalized growth,"S. cerevisiae deletion strains, locus YPR167C, strain met16, hits give low values",0.976
same,normalized growth,"S. cerevisiae deletion strains, strain wtn01, hits give low values",0.841 (active)
same,normalized growth,"S. cerevisiae strains, strain wild type, hits give low values",0.879 (active)
